Bioassay records (PubChem BioAssay)
TDP1 cell CPT: DT40-hTDP1 cell growth loss with CPT. chicken DT40 Tdp1-/-;hTDP1 cells + 20 nM CPT, ATP luminescence, 48 h. Potency, µM (titrated, usually from 46.2 µM), for the others: at the top dose activity change, negative = growth inhibition, usual class: inhibitors. 420,000 tested, 12% active. AID 686979; note: potency is the fitted concentration of half-maximal effect; nearly all actives have a fitted effect of over 55% in size
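Chicken DT40 Tdp1-/- cells complemented with human TDP1, 400 cells/well, exposed to compounds plus 20 nM camptothecin for at least 48 h at 37 C; viability read as ATP content by CellTiter-Glo luminescence.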
IL-1B inflam inh: inflammasome signaling inhibition, IL-1 beta readout; 360,000 tested, 4.7% active; THP-1 LPS/ATP IL-1B secretion, AlphaLISA, 16 h; stronger effect = lower value; activity change, % at 57.5 µM; in the data active = activity change below about -50%; inconclusive = mostly about -30% to -49%
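THP-1 cells pretreated 1 hr with compounds (up to 57.5 uM final), then stimulated with LPS (250 ng/mL final) plus ATP (1.25 mM final); secreted IL-1B measured by AlphaLISA after 16 hr, decreased signal indicating inhibition.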
HT1080 IDH1KD tx: kills HT-1080 cells with IDH1 knockdown; Potency, µM (titrated, usually from 46.1 µM), for inactives: at the top dose activity, negative = toxicity, actives largely listed as cytotoxic; AID 686971; 360,000 tested, 2% active; HT-1080 IDH1 knockdown viability, ATP luminescence, 48 h;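 note: potency is the fitted concentration of half-maximal effect; 0% = DMSO wells and -100% = cell-free medium wells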
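After a 2 h attachment period, IDH1KD HT-1080 cells took pin-transferred compound for 48 h at 37 °C; ATP-based luminescence after 10 min room-temperature reagent incubation reported viability.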
TDP1 cell noCPT: qHTS for Inhibitors of human tyrosyl-DNA phosphodiesterase 1 (TDP1): qHTS in cells in absence of CPT; DT40 Tdp1-/- hTDP1 cells, no CPT, ATP luminescence, 48 h; Potency, µM (top dose mostly 46.2 µM), without a hit: top-dose activity change, negative = growth inhibition, usual class: inhibitors; 420,000 tested, 15% active; AID 686978, 2013; note: potency is the fitted concentration of half-maximal effect; nearly all actives have a fitted effect of over 55% in size
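Cells were dispensed at 400 per well, compounds added by pin tool, plates incubated ≥48 hr at 37 °C, then CellTiter-Glo added for 30 min at room temperature before luminescence reading. Line: DT40 Tdp1-/- complemented with hTDP1; camptothecin omitted.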
HT1080NT lethal: kills 2HG-producing HT-1080-NT fibrosarcoma cells. Potency, µM (top dose mostly 46.1 µM), without a hit: at the top dose activity, negative = less viability, hits mostly cytotoxic. 360,000 tested, 1.6% active. AID 686970. HT-1080-NT fibrosarcoma viability, CellTiter-Glo ATP luminescence, 48 h;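 note: NT is the 2HG producing partner of a matched IDH1 knockdown line; potency is the fitted concentration of half-maximal effect; 0% = DMSO-treated cells and -100% = media-only wells without cells; nearly all actives have a fitted effect of over 55% in size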
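Compounds were tested in concentration-response format on HT-1080-NT cells for 48 hours at 37 degrees C. Cell viability came from CellTiter-Glo luminescence; curves were classified by r2, response magnitude and activity.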
ALOX12 inh: ALOX12 (human) lipoxygenase inhibition. 580,000 tested, 1.1% active. purified 12hLO, xylenol orange hydroperoxide absorbance. Potency, µM (top dose mostly 108 µM), for the others: top-dose activity change, negative = inhibition, actives largely listed as inhibitors; note: potency is the fitted concentration of half-maximal effect
Target sequence (P18054 whole entry, looked up): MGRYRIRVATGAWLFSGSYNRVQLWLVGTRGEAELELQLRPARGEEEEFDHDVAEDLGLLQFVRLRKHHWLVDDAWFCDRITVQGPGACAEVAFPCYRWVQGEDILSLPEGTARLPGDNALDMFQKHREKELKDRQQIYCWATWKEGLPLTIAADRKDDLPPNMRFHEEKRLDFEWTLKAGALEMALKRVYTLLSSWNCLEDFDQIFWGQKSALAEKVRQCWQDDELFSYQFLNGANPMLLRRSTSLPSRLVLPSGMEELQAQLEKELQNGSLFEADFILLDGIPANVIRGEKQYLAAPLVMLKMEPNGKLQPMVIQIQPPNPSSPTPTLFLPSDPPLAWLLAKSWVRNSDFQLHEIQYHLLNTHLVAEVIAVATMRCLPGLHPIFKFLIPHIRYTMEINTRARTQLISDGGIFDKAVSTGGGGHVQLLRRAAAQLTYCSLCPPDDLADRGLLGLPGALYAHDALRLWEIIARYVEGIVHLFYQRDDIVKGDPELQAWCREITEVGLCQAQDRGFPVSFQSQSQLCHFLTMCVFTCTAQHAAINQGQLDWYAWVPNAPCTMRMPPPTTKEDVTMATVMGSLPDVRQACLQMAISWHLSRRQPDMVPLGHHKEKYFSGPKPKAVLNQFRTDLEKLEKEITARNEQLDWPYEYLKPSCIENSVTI
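Purified human 12hLO at 150 nM in 25 mM Hepes, 0.01% Triton X-100, pH 7.0, preincubated 15 min at room temperature with compound. Reaction started with 40 uM arachidonic acid, 30 min at room temperature. Hydroperoxide measured by Fe-xylenol orange, 573/405 nm absorbance ratio.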
The depositor's hits bear a star; ? = inconclusive; . = no result shown; [ ] = remark or other dose. This excerpt belongs to a sample that is enriched for hits. Unless noted, calls come from the whole dose curve; as a rule, active = well fitted curve in the direction sought with a large enough effect; inconclusive = small, poorly fitted or top-dose-only effect, or another doubt; inactive = no such curve, though single readings can be large; an effect the other way counts as inactive or inconclusive. Unless noted, % is set by controls: 0 for no effect and ±100 for the full control effect.

SMILES	TDP1 cell CPT	IL-1B inflam inh	HT1080 IDH1KD tx	TDP1 cell noCPT	HT1080NT lethal	ALOX12 inh
O=C1[C@@H]2C[C@@H](O)CN2C2(CN(Cc3ccccc3Cl)C2)C(=O)N1Cc1ccccc1F	.	.	.	.	.	-27%
O=C(CCNc1ccccc1)c1cccc([N+](=O)[O-])c1	18µM*	-5	?	16µM*	-7%	-10%
Cc1cccc(C)c1NC(=O)C(c1ccccc1F)n1c(=O)c(-c2cc3ccccc3[nH]2)nc2ccccc21 (stereo not drawn)	?	13	?	?	?	?
Cc1sc2nc(CSc3nnnn3C3CCCCC3)[nH]c(=O)c2c1C	.	.	.	.	.	0%
Cc1ccc2nc(SCCC(=O)N[C@@H]3C[C@@H]4OCC[C@@H]43)cc(C)c2c1	.	.	.	.	.	-5%
NS(=O)(=O)c1ccc(NC(=O)CN2C(=O)COc3ccc(Cl)cc32)cc1	-14%	.	.	-13%	.	45µM*
CC(C)C[C@@H](C(=O)NCc1ccco1)N1C(=O)N2CCc3c([nH]c4ccccc34)[C@@]2(C)C1=O	?	-1	-22%	5.2µM*	-15%	-27%
CCC(C)NC(=S)Nc1cc(C)cc(C)c1 (stereo not drawn)	.	.	.	.	.	-17%
O=C(N1CCN(Cc2ccccc2)CC1)C(F)(F)C(F)(F)C(F)(F)C(F)(F)F	.	.	.	.	.	28µM*
Oc1ccc(N2CCN(Cc3c(-c4ccccc4)nc4ccccn34)CC2)cc1	?	-12	-18%	15µM*	-19%	?
N=c1c(-c2nc3ccccc3[nH]2)cc(C(=O)c2ccco2)nn1-c1ccccc1	2.6µM*	0	0%	3.3µM*	-2%	-7%
COc1cccc(N2C(=O)CN(Cc3cc(OC)c(OC)c(OC)c3)C2=S)c1	-3%	27	2%	21µM*	1%	0%
CCNC(=O)N1CCC2(CC1)CC(N(CC)CC)CCO2 (stereo not drawn)	.	.	.	.	.	47%
O=C1NCCCCCN(C(=O)c2ccc3ccccc3n2)[C@H]2CCC[C@@H]12	.	.	.	.	.	16%
O=C(O)c1ccc2c(c1)N(Cc1ccccc1)C(=O)c1ccccc1S2	11%	25	-1%	12%	0%	-19%
Cc1ccc(CNc2ncnc3c2nc2n3CCCC2)cc1	?	.	.	?	.	-10%
CN(C)CCCN(C(=O)c1ccc(C(=O)c2ccccc2)cc1)c1nc2cc3c(cc2s1)OCO3	16µM*	-68*	?	23µM*	?	-29%
CC(C)(C)OC(=O)N1CCC(c2c(C(=O)NCCN3CCOCC3)cnn2-c2ccccc2)CC1	5.8µM*	.	.	5.8µM*	.	?
Cc1c(O)cc2c(c1O)C(=O)CC(c1ccccc1)O2 (stereo not drawn)	5.8µM*	63	23µM*	5.8µM*	?	?
COc1ccc(C(=O)c2ccccc2)c(OCc2ccccc2C#N)c1	.	.	.	.	.	11%
Cc1ccc(-n2cc(CN3CCN(C(=O)c4ncn[nH]4)CC3)c(-c3ccc(F)cc3)n2)cc1	?	-59*	-4%	23µM*	26%	6%
Cc1ccc(SCCNC(=O)c2ccc(C)c(S(=O)(=O)Nc3cccc(C)c3)c2)cc1	?	-57*	?	-12%	?	-23%
CC1CCCCN1C(=O)c1ccc(CN2C(=O)NC3(CCS(=O)(=O)CC3)C2=O)cc1 (stereo not drawn)	.	.	.	.	.	7%
CC(C)(O)C1CCCN(C(=O)c2cc(COc3ccccc3F)[nH]n2)C1 (stereo not drawn)	.	.	.	.	.	21%
CCn1ncc(CN2C[C@@H](COC)[C@H](c3ccncc3)C2)c1C	.	.	.	.	.	33%
SMILES	TDP1 cell CPT	IL-1B inflam inh	HT1080 IDH1KD tx	TDP1 cell noCPT	HT1080NT lethal	ALOX12 inh
CC(C)c1ccc(NC(=O)C2Cc3c(-c4ccco4)ccnc3O2)cc1 (stereo not drawn)	?	?	?	?	?	-8%
Cc1nn(C)cc1C(=O)N1CC[C@H](N2CCN(C)CC2)[C@H](CCCO)C1	.	.	.	.	.	86%
O=C(NCCCN1CCCC1=O)c1cc(-c2ccc3c(c2)OCO3)nc2ccccc12	16µM*	12	-22%	?	-2%	?
Cc1ccc(C)c(S(=O)(=O)Nc2nc3ccccc3nc2NCc2ccc3c(c2)OCO3)c1	.	.	.	.	.	8%
Cc1ccc(NC(=S)N/N=C/c2ccc([N+](=O)[O-])s2)cc1	?	-73*	?	?	?	?
COc1ccc(C2CC23N=C(c2ccccc2)OC3=O)cc1 (stereo not drawn)	18µM*	?	-4%	?	-1%	0%
COc1ccc(-c2csc3ncnc(N4CCN(Cc5ccccc5)CC4)c23)cc1	?	-3	0%	?	1%	?
CNC(=O)c1[nH]cnc1C(=O)N[C@@H](Cc1ccccc1)C(=O)OCc1ccccc1	15µM*	55	-8%	?	-29%	21%
c1ccc(OCCCN2CCC(c3nc4ccccc4s3)CC2)cc1	.	.	.	.	.	0.71µM*
CC1=NOC(=O)/C1=C/c1ccc(O)c(Cl)c1	?	-12	3%	9.2µM*	20%	?
O=C(CO/N=C/c1ccc(OC(F)F)cc1)NC1CCCC1	-21%	-14	1%	-27%	0%	-10%
Cc1ccc(CN(C(=O)Nc2cccc(Cl)c2)c2ccccn2)cc1	?	.	.	16µM*	.	-25%
CC(=O)c1cccc(NC(=O)c2cc(C3CC3)nc3ccccc23)c1	.	.	.	.	.	18%
N#Cc1ccc(C(S(=O)(=O)Cc2ccccc2)S(=O)(=O)Cc2ccccc2)cc1	?	-58*	-9%	?	-8%	6%
CCSC1=NC2(CCCCC2)Nc2sc3c(c21)CCCC3	23µM*	-22	-1%	?	-16%	?
O=C(Nc1nnc(Cc2ccccc2)s1)c1ccccc1	-15%	15	-10%	-24%	-2%	0%
Cc1ccccc1-n1c(C)nnc1SCc1nc2ccccc2o1	.	.	.	.	.	-11%
CCCCn1cnc2c(SCc3ccc([N+](=O)[O-])cc3)nc(N)nc21	15µM*	0	-1%	?	-1%	-2%
COc1cc(OC)c(/C=C/c2cc3c4ccccc4ccc3[n+](C)c2)c(OC)c1	-117%	.	.	?	.	.
